Consider 31 compounds from PubChem BioAssay (NCATS).

Inconclusive results are not listed. Values without a mark were called inactive. Calls of active or inactive are those of the source. The call rests on the fitted dose curve; in most records, active means well fitted inhibition curve with a large enough effect; inconclusive means small, poorly fitted or top-dose-only effect; inactive means flat fitted curve, though single readings scatter.
On the % scale 0 is the no-effect control and ±100 the full control effect; potency means the concentration at half of the fitted maximal effect.

One experiment in a line: Drug repurposing screens with cells derived from glioblastoma tumor samples (AID 1345199). Further: nearly all actives have a fitted effect of over 40% in size. The following applies: GBM patient neurospheres viability, ATP luminescence, 48 h; at 46 µM (top of the series); tumour line A. In a few lines: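 Primary testing used CD133+ neurospheres from four GBM patients, seven concentrations, 48 h exposure and ATP-based viability; confirmation added three slower-growing patient lines.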
As to `CC1(C)S[C@@H]2[C@H](NC(=O)C(C(=O)O)c3ccccc3)C(=O)N2[C@H]1C(=O)O` (stereo partly specified), the activity, negative = cell killing is -8.84%.

In the case of `CC(O)CCCCn1c(=O)c2c(ncn2C)n(C)c1=O` (stereo unspecified), the activity, negative = cell killing was -31.9%.

Regarding `CCCCCCCC(=O)OCC(O)CO` (stereo unspecified), the activity, negative = cell killing is -23.4%.

For the compound `OCC(O)CS` (stereo unspecified), the activity, negative = cell killing was -9.33%.

Turning to `CC(CSC(=O)c1ccccc1)C(=O)N1C[C@@H](Sc2ccccc2)C[C@H]1C(=O)O` (stereo partly specified), the activity, negative = cell killing is -20.1%.

For the compound `O=C(Cn1ccnc1[N+](=O)[O-])NCCO`, the activity, negative = cell killing was -16.3%.

As for `O=C(O)Cn1c(C(=O)Nc2nc(-c3ccccc3Cl)cs2)cc2ccccc21`, the activity, negative = cell killing is -41.5%.

For the compound `COc1ccccc1OC(=O)Oc1ccccc1OC`, the activity, negative = cell killing was -34.8%.

Take `CN1C(C)(C)CCCC1(C)C`: the activity, negative = cell killing is -29.4%.

Regarding `CC(C)c1cc2c(cc1S(=O)(=O)O)[C@@]1(C)CCC[C@@](C)(C(=O)O)[C@@H]1CC2`, the activity, negative = cell killing is -18.1%.

With `CCOC(=O)c1cccnc1`, the activity, negative = cell killing is -24.1%.

In the case of `NC(=O)CC[C@@H](N)C(=O)O`, the activity, negative = cell killing was 4.73%.

With `CC(C)CCOC(=O)c1ccc(N(C)C)cc1`, the activity, negative = cell killing is -50%.

Regarding `COc1ccccc1Oc1c(NS(=O)(=O)c2ccc(C(C)(C)C)cc2)nc(-c2ncccn2)nc1OCCO`, the activity, negative = cell killing is -57.2%.

For `COc1nccnc1NS(=O)(=O)c1ccc(N)cc1`, the activity, negative = cell killing was -24.3%.

As to `OCCN1C[C@H](O)[C@@H](O)[C@H](O)[C@H]1CO`, the activity, negative = cell killing was -17.7%.

For `Nc1ncnc2c1ncn2[C@@H]1O[C@H](COP(=O)(O)O)[C@@H](O)[C@H]1O`, the activity, negative = cell killing was -19.3%.

On to `CCCCCCCCCCCCCCCCC(C(=O)O)C(O)(CC(=O)O)C(=O)O` (stereo unspecified), for which the activity, negative = cell killing is -28.6%.

The same experiment, now with this note: GBM patient neurospheres viability, ATP luminescence, 48 h; at 46.1 µM (top of the series); tumour line C.
On to `CC1(C)S[C@@H]2[C@H](NC(=O)C(C(=O)O)c3ccccc3)C(=O)N2[C@H]1C(=O)O` (stereo partly specified), for which the activity, negative = cell killing was 7.57%.

Turning to `CC(O)CCCCn1c(=O)c2c(ncn2C)n(C)c1=O` (stereo unspecified), the activity, negative = cell killing was -1.44%.

Take `O=C1c2ccccc2C(=O)C1c1ccc(Br)cc1`: the activity, negative = cell killing was -18.3%.

Consider `CCCCCCCC(=O)OCC(O)CO` (stereo unspecified), for which the activity, negative = cell killing is -3.44%.

`OCC(O)CS` (stereo unspecified): the activity, negative = cell killing was -1.31%.

Regarding `NCC1CCC(C(=O)Oc2ccc(CCC(=O)O)cc2)CC1` (stereo unspecified), the activity, negative = cell killing was 8.61%.

Regarding `CC(CSC(=O)c1ccccc1)C(=O)N1C[C@@H](Sc2ccccc2)C[C@H]1C(=O)O` (stereo partly specified), the activity, negative = cell killing was -14.7%.

Regarding `O=C(Cn1ccnc1[N+](=O)[O-])NCCO`, the activity, negative = cell killing is -12.1%.

Turning to `CN(C/C=C/C#CC(C)(C)C)Cc1cccc2ccccc12`, the activity, negative = cell killing was -0.19%.

Regarding `Cc1cc(NC(=O)C2=C(O)c3ccccc3S(=O)(=O)N2C)no1`, the activity, negative = cell killing was -15.1%.

For `Cc1ccccc1N=Nc1ccc(N=Nc2c(O)ccc3ccccc23)c(C)c1`, the activity, negative = cell killing was -1.06%.

Take `CCOc1ccccc1O[C@H](c1ccccc1)[C@H]1CNCCO1`: the activity, negative = cell killing was 11.5%.

Regarding `COc1ccccc1OC(=O)Oc1ccccc1OC`, the activity, negative = cell killing was -5.39%.

For `O=C(CN1CCNCC1)NC1CCCCC1`, the activity, negative = cell killing was -22.5%.

Take `CN1C(C)(C)CCCC1(C)C`: the activity, negative = cell killing was -8.74%.

As to `CC(C)c1cc2c(cc1S(=O)(=O)O)[C@@]1(C)CCC[C@@](C)(C(=O)O)[C@@H]1CC2`, the activity, negative = cell killing is -15.9%.

Regarding `CCOC(=O)c1cccnc1`, the activity, negative = cell killing was 22.3%.

Consider `NC(=O)CC[C@@H](N)C(=O)O`, for which the activity, negative = cell killing is 1.46%.

Turning to `CC(C)CCOC(=O)c1ccc(N(C)C)cc1`, the activity, negative = cell killing was -13.2%.

Take `COc1ccccc1Oc1c(NS(=O)(=O)c2ccc(C(C)(C)C)cc2)nc(-c2ncccn2)nc1OCCO`: the activity, negative = cell killing was -29.9%.

As to `Nc1ccc(C(=O)Oc2ccccc2)c(O)c1`, the activity, negative = cell killing was -12.2%.

Consider `O=C(O)Cc1cn(-c2ccccc2)nc1-c1ccc(Cl)cc1`, for which the activity, negative = cell killing was -18.4%.

For the compound `COc1nccnc1NS(=O)(=O)c1ccc(N)cc1`, the activity, negative = cell killing is -3.06%.

As to `OCCN1C[C@H](O)[C@@H](O)[C@H](O)[C@H]1CO`, the activity, negative = cell killing was -28.1%.

For the compound `CN1CCN(C(=O)C2CCCCC2)CC1`, the activity, negative = cell killing is -23.1%.

`Nc1ncnc2c1ncn2[C@@H]1O[C@H](COP(=O)(O)O)[C@@H](O)[C@H]1O`: the activity, negative = cell killing was -13.6%.

As to `CCCCCCCCCCCCCCCCC(C(=O)O)C(O)(CC(=O)O)C(=O)O` (stereo unspecified), the activity, negative = cell killing was -24.9%.

Regarding `C[N+](C)(C)CC(O)CC(=O)[O-]` (stereo unspecified), the activity, negative = cell killing is -12.8%.

The experiment is the same for the next values; noted with them: GBM patient neurospheres viability, ATP luminescence, 48 h; tumour line A.
Consider `CC1CCN(CCCC(=O)c2ccc(F)cc2)CC1`, for which the Potency was 10 µM (active).

Consider `CN(C/C=C/C#CC(C)(C)C)Cc1cccc2ccccc12`, for which the Potency was 20 µM (active).

Take `COC(=O)c1ccccc1C(=O)c1ccc(OCCN2CCCCC2)cc1`: the Potency was 7.08 µM (active).

Regarding `CCOc1ccccc1O[C@H](c1ccccc1)[C@H]1CNCCO1`, the Potency is 12.6 µM (active).

On to `Nc1ccc(C(=O)Oc2ccccc2)c(O)c1`, for which the Potency is 11.2 µM (active).
